From PubChem BioAssay (NCI)
Values joined by “and” are separate entries in the source; they are usually repeats but may differ in a detail not shown here. Identical values can stand only once. About 79,000 compounds went through this panel and 15% of them were active in at least one assay; those are over-represented in the sample as a whole. Active and inactive are the calls of the source. No stated cut-off is given here; in the data, active means growth inhibition above about 70%; inactive means the rest.

Legend:
[1] = NCI Yeast Anticancer Drug Screen. Data for the rad50 strain (AID 155);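 further: 0% = growth of vehicle-only cultures of the same strain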; conditions: S. cerevisiae rad50 strain growth inhibition; at 50.0 µM; stronger effect = higher value
Outline: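 Readout: growth inhibition relative to vehicle-treated cultures. Compound exposure was carried out in a genetically defined yeast strain deficient in DNA damage repair.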

[2] = NCI Yeast Anticancer Drug Screen. Data for the mec2-1 strain (AID 157); conditions: S. cerevisiae mec2-1 strain, at 50.0 µM, stronger effect = higher value
Outline: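 Growth inhibition is read against vehicle-treated controls after compound exposure of the mec2-1 yeast strain, which is defective in DNA damage repair or cell cycle control.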

[3] = NCI Yeast Anticancer Drug Screen. Data for the sgs1 mgt1 strain (AID 161);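 further: 0% = growth of cultures given vehicle only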; conditions: S. cerevisiae sgs1 mgt1 strain, at 50.0 µM, stronger effect = higher value
Outline: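 Growth of a repair-deficient yeast mutant was monitored after compound treatment and expressed as inhibition relative to vehicle-treated cultures.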

[4] = NCI Yeast Anticancer Drug Screen. Data for the cln2 rad14 strain (AID 165);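 further: 0% = growth equal to vehicle treated cultures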; conditions: S. cerevisiae cln2 rad14 strain, at 50.0 µM, stronger effect = higher value
Outline: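 Growth inhibition, relative to vehicle-treated controls, is the read-out. The test organism is a yeast strain with defined genetic alterations, cln2 rad14.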

[5] = NCI Yeast Anticancer Drug Screen. Data for the bub3 strain (AID 167); conditions: S. cerevisiae bub3 mutant strain, at 50.0 µM, stronger effect = higher value
Outline: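 Readout: yeast growth inhibition, expressed relative to vehicle-only wells. The test organism is a mutant strain from a panel with lesions in DNA repair or checkpoint genes.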

[6] = NCI Yeast Anticancer Drug Screen. Data for the mlh1 rad18 strain (AID 175); conditions: S. cerevisiae mlh1 rad18 strain growth inhibition; at 50.0 µM; stronger effect = higher value
Outline: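 Cells of a genetically altered yeast strain, deficient in DNA damage repair, were treated with compound. Their growth was then compared with that of vehicle-treated cultures to give inhibition.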

Measured: growth inhibition

COc1cc([C@@H]2c3cc(O)c(OC)cc3C[C@H]3C(=O)OC[C@@H]23)ccc1O
inactive: [1] 20.1% | [2] -13.7% | [3] 26.2% | [4] 10.3% | [5] 25.3% | [6] -1.6%

NC(N)=N/N=C/C(=N\N=C(N)N)C(O)C(O)C(O)C(O)CO (stereo not drawn)
inactive: [1] -10.3% and 44.2% | [2] -20.9% and -3.55% | [3] -16.1% and 31.9% | [4] -22.6% and 15.1% | [5] -3.8% and 7.3% | [6] -22.4% and 15.9%

O=Cc1ccccc1O
inactive: [1] 28.8% | [2] -2.25% | [3] 12.4% | [4] -10.4% | [5] -6.05% | [6] 5.6%

COc1ccc(CO)cc1
inactive: [1] -1.5% | [2] -10.1% | [3] 11.3% | [4] -12.8% | [5] -17.3% | [6] -13.7%

CN(C)/N=C(\CCN1CCCC1)CC(c1ccccc1)c1c(O)c2ccccc2oc1=O (stereo not drawn)
inactive: [1] 55% | [2] 35.6% | [3] 63.1% | [4] 48% | [5] 49.9% | [6] 50.3%

COC[C@]12CN(C=O)[C@H]3C4[C@H](OC)[C@H]1C3([C@@H](OC)C[C@H]2O)[C@@H]1C[C@@]2(O)[C@H](OC(=O)c3ccccc3)[C@@H]1[C@]4(OC(C)=O)[C@@H](O)[C@@H]2OC
inactive: [1] 9.45% | [2] 14.4% | [3] -13.8% | [4] -2.2% | [5] 0.2% | [6] 25.6%

CC(C)CCC[C@@H](C)[C@H]1CC[C@H]2[C@@H]3CC=C4C[C@@H](OC(=O)Cl)CC[C@]4(C)[C@H]3CC[C@]12C
inactive: [1] -24.1% | [2] -24.9% | [3] -14.7% | [4] 1.7% | [5] -2.7% | [6] -13.4%

CC1=C/C(=N\[Se]c2ccccc2)C(=O)C(C)=C1
inactive: [1] 43.7% | [2] 27.4% | [3] 24% | [4] -9.05% | [5] 47.4% | [6] 36.3%

O=[N+]([O-])c1ccc(NC(c2ccccc2)P(=O)(Oc2ccccc2)Oc2ccccc2)cc1 (stereo not drawn)
inactive: [1] -1.75% | [2] -6.4% | [3] -43.1% | [4] -6% | [5] -2.05% | [6] 3.65%

N#CC(c1ccccc1)c1ccccc1
inactive: [1] -12.9% | [2] 9.35% | [3] -4.55% | [4] -17.6% | [5] 20.6% | [6] 31.3%

CC1CCC2N(C1)CC1C3(O)CC45OC6(O)C(O)CCC4(C)C6CCC5C3(O)CC(O)C1(O)C2(C)O (stereo not drawn)
inactive: [1] -19.9% and -2.1% | [2] -17.9% and -31.1% | [3] -2.9% and -17.4% | [4] -21.6% and 9.15% | [5] -31.2% and -0.4% | [6] 6.5% and -15.3%

N#C[CH2][Sn]([I])([c]1ccccc1)[c]1ccccc1
active: [4] 72%
inactive: [1] -12.5% | [2] 30.4% | [3] 1.15% | [5] -0.25% | [6] 1.9%

Cc1cc(N(CCCl)CCCl)ccc1CN1CCCN(Cc2ccc(N(CCCl)CCCl)cc2C)C1c1ccccc1O
inactive: [1] 0.25% | [2] 14.5% | [3] 11.1% | [4] -4.5% | [5] 0.05% | [6] 31.9%

O=C(N=[C-]c1ccc[oH+]1)c1cccnc1.O=C(N=[C-]c1ccc[oH+]1)c1cccnc1.[Ni+2]
inactive: [1] -24.7% | [2] -34.5% | [3] -3.4% | [4] -25.4% | [5] -31.8% | [6] 5.65%

Cn1ccnc1C[N-]Cc1nccn1C.O=[N+]([O-])[O-].O=[N+]([O-])[O-].[Cu+2]
inactive: [1] 18.2% | [2] 7.5% | [3] -1.35% | [4] 24.4% | [5] -5.35% | [6] 5.5%

CP1(=S)CC[C@H]2C3=C(CC[C@@H]21)CC(=O)CC3 (stereo partly drawn)
inactive: [1] 14.4% | [2] 14.6% | [3] 11.3% | [4] 52.9% | [5] 2.9% | [6] 16.9%

Cc1c2n(c3ccccc13)CC1CON(C)C21 (stereo not drawn)
inactive: [1] -14.4% | [2] -11.5% | [3] -8.95% | [4] -1.3% | [5] -31.4% | [6] -19.9%

CCCCC1(CCS)C(=O)NC(=O)NC1=O
inactive: [1] -5.55% | [2] -11.8% | [3] -4.75% | [4] -10.1% | [5] -4.05% | [6] -17.1%

CC(C)(C)c1ccc(C(C)(C)OO)cc1
inactive: [1] 31.6% | [2] -0.7% | [3] 18.3% | [4] 12.3% | [5] 10.2% | [6] 6.2%

CC1(C)C(=O)C=CC2(C)C3CCC4(C)C(O)CCC4(C)C3CCC12 (stereo not drawn)
inactive: [1] 9.6% | [2] -10.2% | [3] 7.2% | [4] -30.1% | [5] 13.8% | [6] 20.1%

N#C[C@H](OC1OC(COC2OC(CO)C(O)C(O)C2O)C(O)C(O)C1O)c1ccccc1 (stereo partly drawn)
inactive: [1] -34.5% | [2] -34.6% | [3] -20.6% | [4] -1.3% | [5] -29.1% | [6] -28.1%

COC1=CC(=O)OC(CCc2ccccc2)C1 (stereo not drawn)
inactive: [1] -2.7% | [2] -5.9% | [3] -1.9% | [4] -14.2% | [5] -9.35% | [6] -4.85%

CC1c2[nH]c3ccccc3c2CCN1C (stereo not drawn)
inactive: [1] 4.2% | [2] -21.7% | [3] 7.8% | [4] 13.5% | [5] -6.95% | [6] 12.3%

CCC1(CC)COP(=S)(S)OC1
inactive: [1] 10.8% | [2] -17.8% | [3] -16.9% | [4] 10.1% | [5] -3.5% | [6] -3.2%

CCOC(=O)NP(=O)(Nc1ccccc1)Nc1ccccc1
inactive: [1] 21.2% | [2] -8.05% | [3] -3.5% | [4] 5.7% | [5] -5.1% | [6] -5%

CN1Cc2cc3cc4c(cc3nc2N(C)C1)OCCO4
inactive: [1] 1.5% | [2] 12.2% | [3] -1.5% | [4] 11.4% | [5] 8.9% | [6] 15.1%

O=[As]c1ccc(C(=O)O)cc1 (stereo not drawn)
inactive: [1] 11.2% | [2] -8.75% | [3] 0.2% | [4] 19.3% | [5] -7.2% | [6] 23.2%

N=C(N)c1nn[nH]n1
inactive: [1] -18.9% | [2] -5.25% | [3] -19.8% | [4] 1.75% | [5] -7.05% | [6] -27.3%

CC(C)SP(=S)(SC(C)C)SC(C)C
inactive: [1] 8% | [2] -10.1% | [3] 8.3% | [4] -20.4% | [5] 4.15% | [6] 17.1%

COC(C(=O)O)(c1ccccc1)c1ccccc1
inactive: [1] -24.8% | [2] -18.9% | [3] 1.05% | [4] -33.9% | [5] -9.2% | [6] -0.35%

N#CCCNCCC#N
inactive: [1] 3.95% and 11.8% and 12.2% | [2] 4.4% and -11.6% and 3.15% | [3] -6.05% and 9.35% and -2.9% | [4] -41.6% and 25.7% and 16.1% | [5] -4.95% and 8.65% and 1.45% | [6] 6.15% and 13.7% and 14.7%

COc1ccc2c(c1)CC(CN1CCC3(CC1)C(=O)NCN3c1ccccc1)O2 (stereo not drawn)
active: [1] 76.7% | [3] 86.4% | [4] 79% | [6] 78.5%
inactive: [2] 57% | [5] 55.5%

CCOC(OCC)c1ccc(N(C)C)cc1.[C-]#[O+].[C-]#[O+].[C-]#[O+].[Cr]
inactive: [1] -8.25% | [2] -30.2% | [3] 37.8% | [4] -4.5% | [5] -8.3% | [6] 4.6%

COc1ccc2c3c1OC1C4(OC)CCC5(c6c(O)ccc(O)c64)C(C2)N(C)CCC315 (stereo not drawn)
inactive: [1] 5.75% | [2] 4% | [3] 7.2% | [4] 13.3% | [5] -6.4% | [6] 4.15%

NC(=O)NNC(=O)C(Cl)(Cl)Cl
inactive: [1] -0.45% | [2] -8.55% | [3] 5.6% | [4] -63.3% | [5] -4.65% | [6] -14.2%

NC(CCl)=NC1CN2CCC1CC2 (stereo not drawn)
inactive: [1] -22.5% | [2] -20.4% | [3] -13.2% | [4] 5.9% | [5] -32.1% | [6] -7.15%

CCS(=O)(=O)CCN1C(=O)CN=C(c2ccccc2F)c2cc(Cl)ccc21
inactive: [1] 27.6% | [2] 6% | [3] 20.8% | [4] 12.4% | [5] -0.7% | [6] 16.4%

CCN(CCCl)CCCCCNc1c2ccccc2nc2ccc(OC)cc12
active: [1] 84.5% | [2] 84.5% | [3] 83% | [4] 84.3% | [5] 78.8% | [6] 76%
